Compound activity from PubChem BioAssay.
KB-3-1 tox – qHTS assay for MDR1-selective chemotherapeutics: Primary screen using the parental adenocarcinoma cell KB-3-1; Potency, µM (series often up to 46.1 µM), most hits filed as cytotoxic; 400,000 compounds, 1.4% hits; AID 1347075, 2019; KB-3-1 viability, CellTiter-Glo ATP luminescence, 72 h; also: nearly all actives have a fitted effect of over 60% in size
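KB-3-1 parental drug-naive adenocarcinoma cells in DMEM/10% FBS, incubated 72 h at 37 C with pin-transferred compounds across a concentration series. Viability by CellTiter-Glo luminescence; concentration-response curves fitted after normalization.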
TDP1 cell noCPT – qHTS for Inhibitors of human tyrosyl-DNA phosphodiesterase 1 (TDP1): qHTS in cells in absence of CPT. DT40 Tdp1-/- hTDP1 cells, no CPT, ATP luminescence, 48 h. Potency, µM (doses to about 46.2 µM), usual class: inhibitors. 420,000 compounds, 15% hits. AID 686978, 2013; also: nearly all actives have a fitted effect of over 55% in size
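Readout: luminescence from CellTiter-Glo after 30 min in the dark at RT. Cells: DT40 Tdp1-/- with stable hTDP1, 400/well. Exposure: compounds alone, ≥48 hr, 37 °C.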
HT1080-NT tox – qHTS for induction of synthetic lethality in tumor cells producing 2HG: qHTS for the HT-1080-NT fibrosarcoma cell line; Potency, µM (top dose mostly 46.1 µM), most hits filed as cytotoxic; 360,000 compounds, 1.6% hits; HT-1080-NT fibrosarcoma viability, CellTiter-Glo ATP luminescence, 48 h;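 also: NT is the 2HG producing partner of a matched IDH1 knockdown line; nearly all actives have a fitted effect of over 55% in size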
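Viability by CellTiter-Glo luminescence after 48 h compound exposure at 37C of HT-1080-NT cells (750/well, RPMI, 5% FBS). % activity scaled between DMSO wells and medium-only wells, then curve-fitted and categorized by curve class.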
DT40 TDP1 CPT – qHTS for Inhibitors of human tyrosyl-DNA phosphodiesterase 1 (TDP1): qHTS in cells in presence of CPT; Potency, µM (doses to about 46.2 µM), actives largely listed as inhibitors; 420,000 compounds, 12% hits; AID 686979, 2013; chicken DT40 Tdp1-/-;hTDP1 cells + 20 nM CPT, ATP luminescence, 48 h; also: nearly all actives have a fitted effect of over 55% in size
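Chicken DT40 Tdp1-/- cells complemented with human TDP1, 400 cells/well, exposed to compounds plus 20 nM camptothecin for at least 48 h at 37 C; viability read as ATP content by CellTiter-Glo luminescence.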
HT1080 IDH1KD tx – qHTS for induction of synthetic lethality in tumor cells producing 2HG: qHTS for the HT-1080-IDH1KD cell line; Potency, µM (highest dose often 46.1 µM), usual class: cytotoxic; 360,000 compounds, 2% hits; HT-1080 IDH1 knockdown viability, ATP luminescence, 48 h
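Viability of IDH1-knockdown HT-1080 fibrosarcoma cells was assessed by CellTiter-Glo after 48 h at 37 °C with titrated compound; concentration-effect curves were classified by fit quality and response size.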
KB-V1 cytotox – qHTS assay for MDR1-selective chemotherapeutics: Primary screen using the drug-selected MDR subline cells KB-V1; KB-V1 MDR cells viability, CellTiter-Glo, 72 h; Potency, µM (doses to about 46.1 µM), actives largely listed as cytotoxic; 400,000 compounds, 3.4% hits; also: nearly all actives have a fitted effect of over 60% in size
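Following 72 h at 37 degrees C with compound, KB-V1 cell viability was read by CellTiter-Glo luminescence, medium being phenol-red-free DMEM plus 10% FBS; concentration-response parameters came from normalized, curve-fitted qHTS data.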
Each line names hits and unclear results; the compound was inactive in the other large screens. Most compounds without a hit are left out; they make up all but 19% or so of the library. Calls follow the shape of the dose curve; as a rule, active = well fitted curve in the direction sought with a large enough effect; inconclusive = small, poorly fitted or top-dose-only effect, or another doubt; inactive = no such curve, though single readings can be large; an effect the other way counts as inactive or inconclusive.

COc1ccccc1NC(=O)C1CCCCN1S(=O)(=O)c1ccc(F)cc1 (configuration not stated)	TDP1 cell noCPT inconclusive, KB-V1 cytotox 5.2µM
Cn1cc(C(=O)NCCN2CCN(c3cccc(Cl)c3)CC2)c2c3ccccc3n(C)c2c1=O	TDP1 cell noCPT 14.6µM, DT40 TDP1 CPT 25.9µM
CCCCCCC(=O)N(O)C1CC(=O)N(c2ccc(F)cc2)C1=O (configuration not stated)	TDP1 cell noCPT 2.91µM, HT1080-NT tox 16.4µM, DT40 TDP1 CPT 1.64µM, HT1080 IDH1KD tx inconclusive
Cc1ccc(-n2c(CCC(=O)O)ccc2-c2cccs2)cc1Cl	KB-V1 cytotox inconclusive (no result: HT1080-NT tox, HT1080 IDH1KD tx)
Clc1ccc(-c2c[n+](Cc3cccc(Cl)c3)c3n2CCC3)cc1	KB-3-1 tox 6.5µM, TDP1 cell noCPT 8.2µM, DT40 TDP1 CPT 10µM, HT1080 IDH1KD tx inconclusive
CCCCCCCC(=O)C(C)C(=O)N(C)[C@H](Cc1ccc(OC)cc1)C(=O)N(C)[C@H](C(N)=O)C(C)C (some centres not stated)	TDP1 cell noCPT 23µM, DT40 TDP1 CPT inconclusive
CC(C)OCCCNC(=O)c1ccc2c(c1)N(Cc1c(F)cccc1Cl)C(=O)c1ccccc1S2	TDP1 cell noCPT 26µM, DT40 TDP1 CPT 23µM (no result: HT1080-NT tox, HT1080 IDH1KD tx)
CC1(C)Cc2c(c(-c3ccco3)nc3sc4c(NCCN5CCOCC5)ncnc4c23)CO1	TDP1 cell noCPT 21µM, HT1080-NT tox 23µM, DT40 TDP1 CPT 8.2µM, HT1080 IDH1KD tx 16µM
COc1cccc(-c2sc3ccc(OC)cc3c2-c2ccc(OC)cc2F)c1	KB-3-1 tox inconclusive
Cc1ccc(C)c(NC(=O)CCCn2nc(C)c3sc4ccccc4c3c2=O)c1	KB-V1 cytotox inconclusive (no result: HT1080-NT tox, HT1080 IDH1KD tx)
O=C(CC1SC(=O)N(Cc2ccccc2Cl)C1=O)Nc1nccs1 (configuration not stated)	TDP1 cell noCPT inconclusive
CCOC(=O)C(=CNc1nc(-c2ccccc2)c(C(=O)Nc2ccc(-c3ccccc3)cc2)s1)C(=O)OCC	TDP1 cell noCPT inconclusive, DT40 TDP1 CPT 16µM
CCOC(=O)Nc1nc(-c2ccccc2)c(C(=O)c2ccc(Cl)cc2)s1	KB-3-1 tox 1.2µM, TDP1 cell noCPT 0.92µM, HT1080-NT tox inconclusive, DT40 TDP1 CPT 0.73µM, HT1080 IDH1KD tx 0.52µM, KB-V1 cytotox 1.3µM
O=P(CCc1ccccc1)(c1ccccc1)c1ccccc1	KB-V1 cytotox inconclusive
CC(=O)Nc1cc(-c2ccccc2N(C)C)cn2c(-c3ccccc3)cnc12	TDP1 cell noCPT 23.1µM, HT1080-NT tox inconclusive, DT40 TDP1 CPT 16.4µM, HT1080 IDH1KD tx inconclusive, KB-V1 cytotox inconclusive
NC(=S)NN=Cc1nccc2c(C(F)(F)C(F)(F)C(F)(F)F)cccc12	KB-3-1 tox inconclusive, TDP1 cell noCPT 0.52µM, HT1080-NT tox inconclusive, DT40 TDP1 CPT 0.016µM, HT1080 IDH1KD tx inconclusive, KB-V1 cytotox inconclusive
CN(c1ccccc1C(=O)N1CCN(c2cccc(Cl)c2)CC1)S(C)(=O)=O	KB-V1 cytotox inconclusive
O=C(CBr)c1ccc(Oc2ccc(C(=O)C[n+]3ccccc3Cl)cc2)cc1	TDP1 cell noCPT inconclusive, DT40 TDP1 CPT inconclusive (no result: HT1080-NT tox, HT1080 IDH1KD tx)
CCOC(=O)C1=C(c2ccccc2)OC(N)=C(C#N)C1C1CCCCC1 (configuration not stated)	TDP1 cell noCPT inconclusive, DT40 TDP1 CPT inconclusive
Oc1ccc(Br)cc1-c1nc2cnccn2c1NC1CCCC1	KB-3-1 tox inconclusive, TDP1 cell noCPT inconclusive, DT40 TDP1 CPT inconclusive, KB-V1 cytotox 23µM
Cc1cccc(NC(=O)c2nc[nH]c2C(=O)N[C@H](C)CO)c1	none
CCOC(=O)C1=C(C)NC(=S)NC1c1ccc(-c2cccc(Cl)c2C)o1 (configuration not stated)	KB-3-1 tox inconclusive, TDP1 cell noCPT 12µM, DT40 TDP1 CPT 16µM, HT1080 IDH1KD tx inconclusive, KB-V1 cytotox inconclusive
